NPSR antag = neuropeptide S receptor (human) antagonism, cAMP. CHO-NPSR cells, cAMP TR-FRET, antagonist mode. 1% of 220,000 active. AID 1461. Q6W5P4. Potency, µM (titrated, usually from 38.3 µM), for inactives: top-dose activity change, negative = inhibition, usual class: inhibitors; note: nearly all actives have a fitted effect of over 50% in size
Tau ThT inhib = tau fibrillization inhibition (ThT binding). P10636. recombinant tau K18 P301L, heparin-induced fibrillization, ThT fluorescence. Potency, µM (highest dose often 57.4 µM), for inactives: at the top dose activity, negative = inhibition, most hits filed as inhibitors. 2.1% of 270,000 active; note: nearly all actives have a fitted effect of over 55% in size
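ThT emission at 510 nm, taken 1 hr after adding 30 uM dye, quantifies aggregates formed when 20 uM heparin acts on human tau K18 P301L for 6 hr at 37 C.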
Tau fluor counter = counter-screen for tau fibril formation inhibitors; tau K18 P301L (four-repeat tau fragment) Alexa594 fluorescence, heparin fibrillization; Potency, µM (series often up to 57.7 µM), without a hit: at the highest dose activity change, negative = decrease; 0.93% of 280,000 active; note: nearly all actives have a fitted effect of over 55% in size
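Human K18 P301L tau (15 uM unlabeled plus 0.24 uM Alexa 594-labeled, final) in 100 mM sodium acetate pH 7 was mixed with compound and 20 uM heparin and incubated 6 hr at 37 C.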
ALDH1A1 inh = ALDH1A1 (human) enzyme inhibition; 7.3% of 220,000 active; Potency, µM (doses to about 75.3 µM), for inactives: at the top dose activity, negative = inhibition, hits mostly inhibitors; P00352; Purified ALDH1A1, NADH fluorescence, propionaldehyde substrate; active = well fitted inhibition curve with a large enough effect, not every such curve was filed as active; inconclusive = small, poorly fitted or top-dose-only effect, or another doubt; inactive = no such curve, though single readings can be large or run the other way;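 note: plate controls were no enzyme wells and a reference inhibitor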
Target sequence (P00352 whole entry, looked up): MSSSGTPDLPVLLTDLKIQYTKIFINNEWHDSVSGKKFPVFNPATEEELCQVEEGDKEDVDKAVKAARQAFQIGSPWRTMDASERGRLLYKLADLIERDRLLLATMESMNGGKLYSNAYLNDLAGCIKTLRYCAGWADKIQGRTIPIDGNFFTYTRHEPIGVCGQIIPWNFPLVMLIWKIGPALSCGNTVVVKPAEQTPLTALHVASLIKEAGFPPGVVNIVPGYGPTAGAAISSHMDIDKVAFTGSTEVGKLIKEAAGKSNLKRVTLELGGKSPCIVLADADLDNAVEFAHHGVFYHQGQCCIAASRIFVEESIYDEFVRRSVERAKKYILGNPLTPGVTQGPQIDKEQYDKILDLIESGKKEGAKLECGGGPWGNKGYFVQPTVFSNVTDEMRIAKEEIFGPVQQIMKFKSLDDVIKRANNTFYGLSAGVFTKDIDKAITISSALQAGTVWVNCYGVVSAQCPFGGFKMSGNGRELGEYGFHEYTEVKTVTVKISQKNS
Tau FP inhib = inhibitors of human tau fibril formation; K18 P301L tau heparin fibrillization, Alexa594 FP, 6 h; AID 1468; P10636; 0.39% of 280,000 active; Potency, µM (highest dose often 57.7 µM), for inactives: top-dose activity, negative = inhibition, usual class: inhibitors; note: nearly all actives have a fitted effect of over 55% in size
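Compound effects on tau fibrillization are measured by Alexa 594 fluorescence polarization (ex 555, em 632 nm). K18 P301L tau is used at 15 uM with 0.24 uM labeled tracer, and 20 uM heparin induces aggregation over 6 hr at 37 C.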
HPGD inh = blocks human HPGD enzyme activity; P15428; purified HPGD, NADH fluorescence kinetic, PGE2 substrate; Potency, µM, for the others: at the top dose activity change, negative = inhibition, most hits filed as inhibitors; 4.3% of 150,000 active; AID 894; active = well fitted inhibition curve with a large enough effect, not every such curve was filed as active; inconclusive = small, poorly fitted or top-dose-only effect, or another doubt; inactive = no such curve, though single readings can be large or run the other way
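20 nM HPGD preincubated 15 min at room temperature with compound in 50 mM Tris-HCl pH 8, 0.01% Tween 20. Started with 1 mM NAD+ and 30 uM prostaglandin E2; NADH fluorescence (360/450 nm) read 5 times over 30-s intervals, last minus first.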
* marks the source's active call; other numbers are inactive results; u = inconclusive; x = not tested or not shown; [ ] = another dose, or the depositor's remark. This is a sample that favours compounds with a hit; in the whole collection about 9.5% have one here. Unless noted, calls come from the whole dose curve; as a rule, active = well fitted curve in the direction sought with a large enough effect; inconclusive = small, poorly fitted or top-dose-only effect, or another doubt; inactive = no such curve, though single readings can be large; an effect the other way counts as inactive or inconclusive. Unless noted, % is set by controls: 0 for no effect and ±100 for the full control effect; potency is the fitted concentration of half-maximal effect.

SMILES	NPSR antag	Tau ThT inhib	Tau fluor counter	ALDH1A1 inh	Tau FP inhib	HPGD inh
Nc1ccc(CC2SC(=O)NC2=O)cc1 (stereo unspecified)	0%[46.1 µM]	u	-14%	-7%	-3%	-13%
COc1ccc(CNC(=S)NCc2ccc(OC(C)C)cc2)cc1	6%	-11%	-23%	14µM*	-4%	-1%
CN(C)c1ncnc2ccc(-c3ccoc3)cc12	x	x	x	28µM*	x	x
Cc1ccc(-n2cccc2/C=C2\C(=N)N3N=C(C(C)C)SC3=NC2=O)cc1	-45%	u	-7%	16µM*	10%	x
Cc1ccc(NC(=O)Cn2cnc3sc(C(=O)O)c(C)c3c2=O)cc1Cl	x	-13%	-6%	x	5%	x
CCCCn1c(SCC(=O)c2ccc(OC)cc2OC)nc2cc(S(N)(=O)=O)ccc21	-25%[46.1 µM]	-14%	-24%	7.1µM*	-11%	-7%
CN(C)C(CNC(=O)CNC(=O)c1ccc(Br)cc1)c1ccccc1 (stereo unspecified)	16%	-4%	-5%	0%	0%	x
O=C(Nc1ccc(F)c(Cl)c1)c1ccc2c(=O)n3c(nc2c1)CCCCC3	-29%[46.1 µM]	-9%	-19%	25µM*	11%	x
CC(=O)O[C@H]1CC[C@]2(C)C(=CC[C@H]3[C@H]4C[C@H]5O[C@]6(CC[C@H](C)CN6)[C@H](C)[C@@H]5[C@]4(C)CC[C@@H]32)C1	x	x	x	-4%[13.5 µM]	x	-7%
CCOC(=O)c1sc(=S)n(-c2ccc(C)cc2)c1SC	u	u	-3%	22µM*	-5%	u
CCOC(=O)c1cccc(NC(=O)N2CC(CC)Sc3ccccc32)c1 (stereo unspecified)	x	-18%	-14%	x	3%	x
CC(=O)N1CCN(c2ccc(NC(=O)c3ccc(C(C)(C)C)cc3)cc2)CC1	-7%[46.1 µM]	3.5µM*	u	7%	1%	-8%
CC1(C)CC(=O)C(C=Nc2ccc(C(=O)c3ccccc3)cc2N=CC2=C(O)CC(C)(C)CC2=O)=C(O)C1	1%	u	-6%	10µM*	-3%	x
O=C(O)c1ccccc1N/N=C/c1c(Sc2nnnn2-c2ccccc2)nc2ccccn2c1=O	28%	7.9µM*	u	2µM*	-8%	x
Cn1c2c(c(=O)[nH]c1=O)C(c1ccc(O)cc1)C1=C(N2)c2ccccc2C1=O (stereo unspecified)	-58%	22µM*	u	-9%	4%	x
O=C(NCC(c1cccnc1)N1CCc2ccccc21)C(=O)Nc1ccccc1F (stereo unspecified)	x	-9%	u	x	6%	x
CC(C)C(=O)NC(=S)Nc1ccc(CN2CCOCC2)cc1	-9%	-6%	-3%	7%	2%	x
CCOC(=O)/C(=C/c1ccc(N2CCC(c3ccccc3)=N2)cc1)C(C)=O	-30%	u	16µM*[quencher]	-2%	-13%	-19%
Cc1cc(O)c(C(C[N+](=O)[O-])c2ccc(Cl)cc2Cl)c(=O)o1 (stereo unspecified)	-13%[46.1 µM]	28µM*	-22%	-2%	u	-12%
CC(C)C(=O)NC(=S)Nc1ccccc1C(F)(F)F	-5%[46.1 µM]	-14%	-9%	u	-9%	x
C/C=C/c1ccc(OCC(=O)O)c(OC)c1	-5%	-8%	-2%	-5%	-3%	x
NS(=O)(=O)c1ccc(CNC(=O)/C=C/c2c(F)cccc2Cl)cc1	-11%	-4%	1%	-3%	-2%	x
O=C(/C=C/c1ccc(F)cc1)NCc1ccco1	20%	11%	8%	-3%	6%	25µM*
COC(=O)c1cc(NC(=O)Cc2ccc(OC)cc2)cc(C(=O)OC)c1	-12%[46.1 µM]	-7%	-21%	0.89µM*	-12%	-15%
COc1cccc(NC(=O)CC2Nc3cc(C)c(C)cc3NC2=O)c1 (stereo unspecified)	x	u	u	x	10%	x
Cc1[nH][nH]c(=O)c1C(c1ccc(-c2ccccc2C(=O)O)o1)c1c(C)[nH][nH]c1=O	-1%	11µM*	-8%	5µM*	u	x
O=C(CC1(O)C(=O)N(C/C=C/c2ccccc2)c2ccccc21)c1ccccn1 (stereo unspecified)	22%[46.1 µM]	u	-9%	0.79µM*	8%	x
CC(=O)Nc1ccc(NC(=O)c2ccco2)cc1	-14%[46.1 µM]	-17%	-14%	-1%	-12%	-12%

Screens deposited in PubChem by National Center for Advancing Translational Sciences (NCATS).
